The values that follow come from PubChem BioAssay (Tox21).

Structures are written as SMILES. “And” between values parts separate entries of the source, which are not always exact repeats. Identical values can stand only once. A number with no mark means an inactive call. Inconclusive results are not listed. The source made the active and inactive calls. Unless noted, calls come from the whole dose curve; as a rule, active = well fitted curve in the direction sought with a large enough effect in the repeat runs; inconclusive = weak or mixed curves; inactive = no such curve, though single readings can be large; an effect the other way counts as inactive or inconclusive. Residues, ends and D or L forms follow the SMILES beside them.

In experiment [1] the target is Thyrotropin receptor (Homo sapiens) (UniProt P16473). Briefly: qHTS assay to identify small molecule antagonists of the thyroid stimulating hormone receptor (TSHR) signaling pathway (AID 1259385; calls by dose curve; note: nearly all actives have a fitted effect of over 20% in size). The method, boiled down:
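TSHR-HEK293 cells were plated and held 18 h at 37C/5% CO2, then given compound plus Ro20-1724 and stimulated with TSH at 1.5 ng/mL final. After 30 min at room temperature, cAMP was detected with cAMP-d2/anti-cAMP-cryptate (1 h) by fluorescence.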

Experiment [2] can be described thus: qHTS assay to identify small molecule agonists of the estrogen receptor alpha (ER-alpha) signaling pathway in the presence of an antagonist - cell viability counter screen (AID 1259386).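 Note: series mostly up to about 92 µM; cells exposed to compounds for 22 h at 37 °C before the viability read; nearly all actives have a fitted effect of over 30% in size.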 The method, boiled down:
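Viability counter screen using VM7Luc4E2 (full-length ER-alpha, four ERE-luciferase). The cells were treated with compounds alongside ICI-182,780 10.0nM for 22hr, and live-cell protease fluorescence was quantified with CellTiter-Fluor.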
A general note: Quantitative high-throughput screening tests each substance at several concentrations.

For experiment [3], the target named is Progesterone receptor (Homo sapiens) (UniProt P06401). Briefly: qHTS assay to identify small molecule agonists of the progesterone receptor (PR) signaling pathway (AID 1346784; calls by dose curve; note: nearly all actives have a fitted effect of over 30% in size). In a few lines:
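PR-UAS-bla HEK 293T cells carrying a UAS-driven beta-lactamase reporter were seeded in medium with 2% charcoal-stripped FBS, preincubated 6 hr at 37C, then exposed to compounds in DMSO for 16 hr; agonism was read by LiveBLAzer B/G FRET fluorescence.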

Experiment [4] shares this target. Briefly: qHTS assay to identify small molecule antagonists of the progesterone receptor (PR) signaling pathway (AID 1346795; active = well fitted inhibition curve with a large enough effect in the signal ratio in the repeat runs, not every such curve was filed as active; the % refers to the signal ratio). In a few lines:
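PR-UAS-bla HEK293T cells carrying a UAS-driven beta-lactamase reporter were plated in medium with 2% charcoal-stripped FBS and rested 6 hr at 37C. Compounds were added with 1 nM R5020 (final) for 16 hr, then FRET substrate loaded 2 hr at room temperature.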

Experiment [5] can be described thus: qHTS assay to identify small molecule antagonists of the progesterone receptor (PR) signaling pathway - cell viability counter screen (AID 1346798). Note: series mostly up to about 92 µM; nearly all actives have a fitted effect of over 50% in size. The method, boiled down: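 PR-UAS-bla HEK293T cells in medium with 2% charcoal-stripped FBS were treated with compounds plus R5020 for 16 hr at 37C. Cell viability was then read by CellTiter-Glo luminescence after 30 min at room temperature in the same wells.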

Experiment [6] is described as follows: qHTS assay to identify small molecule agonists of the progesterone receptor (PR) signaling pathway - cell viability counter screen (AID 1346799; calls by dose curve; note: nearly all actives have a fitted effect of over 45% in size). In a few lines: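 PR-UAS-bla HEK293T cells, 3,000 per well in medium with 2% charcoal-stripped FBS, were preincubated 6 hr at 37C, then exposed to compounds for 16 hr; viability was read as CellTiter-Glo luminescence after 30 min at room temperature.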

A short description of experiment [7]: qHTS assay to identify small molecule antagonists of the TGF-beta/Smad signaling pathway - cell viability counter screen (AID 1346824). Note: nearly all actives have a fitted effect of over 50% in size. In a few lines: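 SBE-bla HEK 293T cells were plated overnight at 37 C, then given compounds in DMSO plus TGF-beta1 (added as 0.25 ng/mL solution) for 5 hr. After the bla read, CellTiter-Glo was added to the same wells and luminescence read after 30 min at room temperature.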

Experiment [8] is described as follows: qHTS assay to identify small molecule agonists of the TGF-beta/Smad signaling pathway (AID 1346859; active = well fitted activation curve with a large enough effect in the signal ratio in the repeat runs, not every such curve was filed as active; the % refers to the signal ratio; note: series mostly up to about 77 µM). In a few lines: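 HEK 293T cells stably carrying a beta-lactamase reporter driven by the Smad binding element were seeded overnight, exposed to DMSO-dissolved compounds for 5 hr at 37 C, 5% CO2, then loaded with FRET substrate for 2 hr at room temperature.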

Experiment [9] deals with Thyrotropin-releasing hormone receptor (Homo sapiens) (UniProt P34981). Briefly: qHTS assay to identify small molecule antagonists of the thyrotropin-releasing hormone receptor (TRHR) signaling pathway (AID 1346877; active = well fitted inhibition curve with a large enough effect in the repeat runs, not every such curve was filed as active; note: series mostly up to about 51 µM). The method, boiled down:
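Following an 18 h incubation at 37 °C and a 2 h calcium dye load, TRHR-HEK293 cells were exposed to compound (5 min, room temperature) and challenged with TRH, 1 nM final.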

The target is the same in experiment [10]. Briefly: qHTS assay to identify small molecule agonists of the thyrotropin-releasing hormone receptor (TRHR) signaling pathway (AID 1346891; calls by dose curve; note: series mostly up to about 58 µM). The method, boiled down:
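TRHR-expressing HEK293 cells were plated 18 h at 37 °C/5% CO2, loaded with calcium dye 2 h at 37 °C, then given compound in DMSO; fluorescence was read kinetically for 3 min at 1 s intervals.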

Experiment [11] in a line: Human pregnane X receptor (PXR) small molecule agonists, qHTS cell viability counter screen (AID 1346977). Note: nearly all actives have a fitted effect of over 50% in size. The method, boiled down:
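PXR-Luc HepG2 cells in medium with 5% charcoal-stripped FBS were pre-incubated 5hr, then exposed to compounds for 24hr at 37C. Viability was read in the same wells by CellTiter-Fluor fluorescence, reagent added after 23hr with a 1hr incubation.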

The nature of experiment [12]: Caspase-3/7 induction in HepG2 cells by small molecules, qHTS assay (AID 1346978). Note: nearly all actives have a fitted effect of over 15% in size. In a few lines: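 Wild-type HepG2 cells (2,000/well) were settled 5 h at 37 C, 5% CO2, then exposed to compounds in DMSO for 17 h. Caspase-3/7 activity was read by luminescence 30 min after adding Caspase-Glo 3/7 reagent at room temperature.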
Experiment [13] is described as follows: Caspase-3/7 induction in CHO-K1 cells by small molecules, qHTS assay (AID 1346980). Note: nearly all actives have a fitted effect of over 15% in size. In a few lines: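 Wild-type cells were seeded at 1,500 per well and settled 5 hr at 37 C, 5% CO2, then exposed to DMSO-dissolved compounds for 17 hr. Caspase-Glo 3/7 reagent was added, and luminescence was read after 30min at room temperature.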
The nature of experiment [14]: Caspase-3/7 induction in HepG2 cells by small molecules, qHTS cell viability counter screen (AID 1346981). Note: series mostly up to about 92 µM; nearly all actives have a fitted effect of over 30% in size. The method, boiled down: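 Viability determined by CellTiter-Fluor fluorescence in HepG2 wells also used for the luminescent Caspase-Glo 3/7 read. Compounds were present for 16 hr at 37 C, 5% CO2 before reagent addition.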
Experiment [15] deals with Nuclear receptor subfamily 1 group I member 2 (Homo sapiens) (UniProt O75469). Briefly: Human pregnane X receptor (PXR) small molecule agonists, qHTS assay (AID 1346982). Note: nearly all actives have a fitted effect of over 35% in size. Note: potency is the fitted concentration of half-maximal effect. The method, boiled down: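 Compound-induced hPXR transactivation of a CYP3A4 luciferase reporter was scored in HepG2 PXR-Luc cells over 24 hr at 37 C, 5% CO2, by luminescence.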
Sequence of Nuclear receptor subfamily 1 group I member 2 (Homo sapiens) (O75469 whole entry, looked up): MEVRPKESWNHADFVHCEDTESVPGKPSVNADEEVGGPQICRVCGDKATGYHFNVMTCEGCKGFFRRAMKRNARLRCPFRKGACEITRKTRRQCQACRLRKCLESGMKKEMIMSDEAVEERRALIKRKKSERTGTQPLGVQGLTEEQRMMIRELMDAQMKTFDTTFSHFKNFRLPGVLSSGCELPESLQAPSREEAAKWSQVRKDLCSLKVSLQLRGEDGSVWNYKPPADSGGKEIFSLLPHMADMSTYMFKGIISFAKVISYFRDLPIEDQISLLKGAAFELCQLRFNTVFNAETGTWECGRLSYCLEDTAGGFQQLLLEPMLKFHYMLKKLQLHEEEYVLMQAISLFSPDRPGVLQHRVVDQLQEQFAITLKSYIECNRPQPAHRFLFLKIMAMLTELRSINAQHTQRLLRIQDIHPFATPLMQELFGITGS
Experiment [16] is described as follows: qHTS assay to identify small molecule agonists of the TGF-beta/Smad signaling pathway - cell viability counter screen (AID 1346829). Note: top concentration of the series differs between compounds; nearly all actives have a fitted effect of over 45% in size. The method, boiled down: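 Here the cytotoxicity of library compounds is measured in SBE-bla HEK 293T cells treated for 5 hr, using CellTiter-Glo added to wells already read for the beta-lactamase reporter.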
A short description of experiment [17]: Caspase-3/7 induction in CHO-K1 cells by small molecules, qHTS cell viability counter screen (AID 1346979). Note: nearly all actives have a fitted effect of over 35% in size. In a few lines: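 Wild-type CHO-K1 cells were seeded at 1,500 per well, rested 5hr at 37 C, then exposed to compounds in DMSO. After 16hr, CellTiter-Fluor reagent was added and fluorescence read 1hr later as the viability measure.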
For experiment [18], the target named is Nuclear receptor subfamily 1 group I member 2 (Rattus norvegicus) (UniProt Q9R1A7). Briefly: Rat pregnane X receptor (rPXR) activation by small molecules, qHTS assay (AID 1346983). Note: nearly all actives have a fitted effect of over 20% in size. Conditions: rPXR luciferase reporter cells, One-Glo luminescence, 24 h; hits give high values. The method, boiled down:
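Cell-based rPXR luciferase reporter assay, 2,000 cells per well, rested 5hr at 37 C before compound addition in DMSO, then 24 hr at 37 C. One-Glo reagent was added and luminescence read after 30 min at room temperature.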

Experiment [19] deals with Nuclear receptor subfamily 1 group I member 2 (Homo sapiens) (UniProt O75469). Briefly: CYP3A4 induction through human pregnane X receptor (PXR) by small molecules, qHTS assay (AID 1346984). Note: nearly all actives have a fitted effect of over 40% in size. In a few lines: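 Readings come from a luciferase reporter: DPX-2 cells, which are HepG2 cotransfected with PXR and a CYP3A4-promoter construct, were exposed to test compounds for 24 h at 37C before One-Glo detection.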

The target is the same in experiment [20]. Briefly: Human pregnane X receptor (PXR) activation by small molecules, qHTS assay (AID 1346985). Note: nearly all actives have a fitted effect of over 40% in size. In a few lines:
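DPX-2 cells (HepG2 co-transfected with a PXR response element and a CYP3A4-promoter luciferase construct) were seeded at 2,000 per well, rested 5 hr at 37C, then exposed to DMSO-dissolved compounds for 24 hr. Activation was read as luciferase luminescence.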
% is set by controls: 0 for no effect and ±100 for the full control effect.

Sequence of Thyrotropin-releasing hormone receptor (Homo sapiens) (P34981 whole entry, looked up): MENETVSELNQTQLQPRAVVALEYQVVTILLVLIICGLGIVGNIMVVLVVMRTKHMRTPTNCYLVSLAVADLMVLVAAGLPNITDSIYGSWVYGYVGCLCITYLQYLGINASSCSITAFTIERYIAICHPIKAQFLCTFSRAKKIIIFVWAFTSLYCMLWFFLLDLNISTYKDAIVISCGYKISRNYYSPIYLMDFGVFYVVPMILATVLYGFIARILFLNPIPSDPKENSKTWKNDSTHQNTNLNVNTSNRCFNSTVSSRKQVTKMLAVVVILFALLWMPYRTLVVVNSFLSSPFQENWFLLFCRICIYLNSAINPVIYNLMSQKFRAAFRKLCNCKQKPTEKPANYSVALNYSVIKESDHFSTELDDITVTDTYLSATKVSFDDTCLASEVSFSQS
Sequence of Thyrotropin receptor (Homo sapiens) (P16473 whole entry, looked up): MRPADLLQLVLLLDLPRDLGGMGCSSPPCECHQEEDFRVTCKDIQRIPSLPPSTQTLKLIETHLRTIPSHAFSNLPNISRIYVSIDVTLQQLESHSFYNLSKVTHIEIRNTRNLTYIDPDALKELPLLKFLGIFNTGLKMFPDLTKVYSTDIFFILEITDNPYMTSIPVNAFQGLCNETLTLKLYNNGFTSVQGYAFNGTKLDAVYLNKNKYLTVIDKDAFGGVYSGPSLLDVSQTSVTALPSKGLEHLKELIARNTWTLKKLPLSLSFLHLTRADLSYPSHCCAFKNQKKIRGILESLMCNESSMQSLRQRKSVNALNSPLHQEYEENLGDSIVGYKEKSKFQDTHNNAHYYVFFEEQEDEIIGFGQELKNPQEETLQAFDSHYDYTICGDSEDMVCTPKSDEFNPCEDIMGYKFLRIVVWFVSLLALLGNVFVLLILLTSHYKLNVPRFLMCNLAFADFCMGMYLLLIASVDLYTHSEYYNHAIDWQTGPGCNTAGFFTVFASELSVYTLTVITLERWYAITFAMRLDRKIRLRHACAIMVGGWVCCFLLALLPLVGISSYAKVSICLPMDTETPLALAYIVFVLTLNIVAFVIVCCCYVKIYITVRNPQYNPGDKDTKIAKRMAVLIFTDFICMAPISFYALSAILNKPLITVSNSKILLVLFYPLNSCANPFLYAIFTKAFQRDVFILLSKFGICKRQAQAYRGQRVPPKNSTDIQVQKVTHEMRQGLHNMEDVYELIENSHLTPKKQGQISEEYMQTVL
Sequence of Progesterone receptor (Homo sapiens) (P06401 whole entry, looked up): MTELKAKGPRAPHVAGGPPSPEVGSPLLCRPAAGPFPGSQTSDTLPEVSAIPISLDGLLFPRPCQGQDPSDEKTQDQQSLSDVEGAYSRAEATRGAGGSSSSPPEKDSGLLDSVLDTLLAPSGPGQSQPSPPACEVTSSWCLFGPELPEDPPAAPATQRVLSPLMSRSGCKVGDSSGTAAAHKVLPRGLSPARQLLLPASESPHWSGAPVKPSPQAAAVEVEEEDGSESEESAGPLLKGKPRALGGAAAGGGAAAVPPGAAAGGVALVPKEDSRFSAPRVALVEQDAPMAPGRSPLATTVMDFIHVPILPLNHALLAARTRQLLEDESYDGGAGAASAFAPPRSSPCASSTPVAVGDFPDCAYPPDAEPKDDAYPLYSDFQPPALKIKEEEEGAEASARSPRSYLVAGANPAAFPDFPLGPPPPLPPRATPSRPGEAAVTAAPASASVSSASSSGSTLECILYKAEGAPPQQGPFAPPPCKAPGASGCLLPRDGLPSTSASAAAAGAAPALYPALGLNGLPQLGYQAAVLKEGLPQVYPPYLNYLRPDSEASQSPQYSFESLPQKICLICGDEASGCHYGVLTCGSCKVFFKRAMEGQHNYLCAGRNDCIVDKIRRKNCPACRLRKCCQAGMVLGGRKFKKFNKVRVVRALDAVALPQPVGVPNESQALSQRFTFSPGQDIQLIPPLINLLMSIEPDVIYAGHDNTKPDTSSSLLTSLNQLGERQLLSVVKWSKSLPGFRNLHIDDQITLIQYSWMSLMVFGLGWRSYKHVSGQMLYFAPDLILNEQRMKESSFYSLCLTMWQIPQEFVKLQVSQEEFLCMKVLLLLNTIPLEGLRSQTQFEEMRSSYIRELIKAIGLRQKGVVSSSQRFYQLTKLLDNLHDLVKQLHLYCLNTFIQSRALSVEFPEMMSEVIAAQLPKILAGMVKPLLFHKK
Sequence of Nuclear receptor subfamily 1 group I member 2 (Rattus norvegicus) (Q9R1A7 whole entry, looked up): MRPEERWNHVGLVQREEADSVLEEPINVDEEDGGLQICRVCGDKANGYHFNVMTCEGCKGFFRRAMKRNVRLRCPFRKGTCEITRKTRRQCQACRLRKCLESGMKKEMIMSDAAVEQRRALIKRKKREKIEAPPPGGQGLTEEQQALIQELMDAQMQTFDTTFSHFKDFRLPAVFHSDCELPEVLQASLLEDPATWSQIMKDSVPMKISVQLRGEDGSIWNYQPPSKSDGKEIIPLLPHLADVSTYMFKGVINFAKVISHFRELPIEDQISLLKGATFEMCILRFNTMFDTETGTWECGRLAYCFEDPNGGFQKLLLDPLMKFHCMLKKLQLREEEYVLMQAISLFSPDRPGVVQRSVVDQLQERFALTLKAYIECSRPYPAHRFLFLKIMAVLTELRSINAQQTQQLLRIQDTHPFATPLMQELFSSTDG

Consider `CCCCC1C(=O)N(c2ccccc2)N(c2ccccc2)C1=O`, for which the result in experiment [1], in [4], in experiment [7], in experiment [8], in [9] and in experiment [10] was inactive. In addition, the result in experiment [13] was inactive. Moreover, the Potency result in [2], in experiment [3], in experiment [5], in experiment [6], in experiment [11] and in experiment [12] was “inactive” throughout. For the same molecule, the Potency entry in [14] is “inactive”. Moreover, the Potency in experiment [15] was 27.1 µM (active) and 24.3 µM (active).

For `CC(O)CN(CCN(CC(C)O)CC(C)O)CC(C)O` (stereo unspecified), the molecule was called inactive in experiment [1], in [4], in experiment [7], in experiment [8], in experiment [9] and in experiment [10]. Moreover, the molecule was called inactive in experiment [13] and in [19]. For the same molecule, the Potency result in experiment [2], in experiment [3], in experiment [5], in experiment [6], in experiment [16] and in [11] was “inactive” in each case. For the same molecule, the Potency result in experiment [12], in [17], in experiment [14], in experiment [15] and in experiment [20] was “inactive” in each case. Also, the max activation in experiment [18] is -4.71%.

`COc1ccc2[nH]cc(CCNC(C)=O)c2c1`: the call in experiment [1], in [4], in [7], in experiment [8], in experiment [9] and in [10] was inactive. Moreover, the molecule was called inactive in experiment [13]. Further, the Potency result in [2], in experiment [5], in experiment [6], in [16], in experiment [11] and in experiment [12] was “inactive” each time. The Potency result in [17] and in experiment [14] was “inactive” in each case.

In the case of `CC1(C)[C@@H]2CC[C@@]1(C)C(=O)C2`, the call in [1], in experiment [4], in experiment [7], in [8], in experiment [9] and in [10] was inactive. For the same molecule, the molecule was classed as inactive in [13] and in experiment [19]. The Potency entry in experiment [2], in experiment [3], in [5], in experiment [6], in [16] and in experiment [11] was “inactive” throughout. In addition, the Potency entry in [12], in experiment [14] and in experiment [20] was “inactive” each time. Also, the max activation in [18] is -1.13%.

Turning to `CC(=O)OCC(COC(C)=O)OC(C)=O`, the call in experiment [1], in experiment [4], in [7], in [8], in experiment [9] and in experiment [10] was inactive. The molecule was classed as inactive in experiment [13] and in [19]. Besides, the Potency result in [2], in experiment [5], in experiment [6], in [16], in experiment [11] and in experiment [12] was “inactive” in each case. In addition, the Potency result in experiment [14] and in [20] was “inactive” each time. The max activation in experiment [18] is 3.67%.

Turning to `CCOc1ccc(NC(=O)CC(C)O)cc1` (stereo unspecified), the outcome in [1], in experiment [4], in [7], in [8], in [9] and in experiment [10] was inactive. Besides, the molecule was classed as inactive in experiment [13] and in [19]. The Potency entry in experiment [2], in experiment [3], in experiment [5], in experiment [6], in experiment [11] and in experiment [12] was “inactive” in each case. For the same molecule, the Potency result in experiment [14], in [15] and in experiment [20] was “inactive” throughout. In addition, the max activation in [18] was 0.554%.

For the molecule `COC(=O)[C@H](Cc1ccccc1)NC(=O)[C@@H](N)CC(=O)O` (H-Asp-Phe-OMe), the outcome in experiment [1], in [4], in experiment [7], in [8], in experiment [9] and in experiment [10] was inactive. The molecule was called inactive in [13] and in [19]. The Potency result in experiment [2], in experiment [5], in experiment [6], in experiment [16], in experiment [11] and in [12] was “inactive” each time. Further, the Potency entry in [17], in [14] and in experiment [20] was “inactive” throughout. In addition, in experiment [18], the max activation is -3.24% and -1.16%.
